Data on 40 sequences can be found in the OligoGym collection.
Also: reference of the scale not given here.

The first assay has as its target HOXA6. In words: pooled miR-30 sensor sort-seq; sequence = guide strand. Conditions: shRNA.
The sequence TTATCAGAATAGAAACACGAGG returned a sensor-assay potency score (higher = more potent) of -1.05.

ATTGATGAGCTTGTTTTCCTTT returned a sensor-assay potency score (higher = more potent) of 0.0267.

As for TGTACTTCCGGTCGGCGCCTTC, the sensor-assay potency score (higher = more potent) was -0.845.

A further assay has as its target HOXD12. Described as above. Conditions: shRNA.
In turn, TGTCATGTTCAAGTTGAGCGGG displayed a sensor-assay potency score (higher = more potent) of -0.623.

For the sequence TATTGGACAATTCCTTGCGTTT, the sensor-assay potency score (higher = more potent) is -1.31.

In turn, TTTGACTTGCTGGTCGCTGAGG gave a sensor-assay potency score (higher = more potent) of -0.827.

For TAGGGTTTCCGCTTCTTGCGGG, the sensor-assay potency score (higher = more potent) is -0.0363.

On to TTGACTTGCTGGTCGCTGAGGT, for which the sensor-assay potency score (higher = more potent) is 0.586.

For the sequence TTGCTGGTCGCTGAGGTTCAGC, the sensor-assay potency score (higher = more potent) was -1.6.

As for ATTTTGACTTGCTGGTCGCTGA, the sensor-assay potency score (higher = more potent) was -0.889.

Consider TTGGTGTCGTCCTTGAAGCCAG, for which the sensor-assay potency score (higher = more potent) is -0.854.

Regarding TTAGCCTGCTCTTCGGGTCCGT, the sensor-assay potency score (higher = more potent) was -0.755.

Turning to TGGAGAAGTAGAAAGAGTCTGG, the sensor-assay potency score (higher = more potent) is -0.0412.

For another assay, the target named is HOXD4. The description is as above. Conditions: shRNA.
As to TCGGACTGACTGTAGGCCCGGG, the sensor-assay potency score (higher = more potent) is -0.239.

On to TTGGGGTCCACATACTTGGAGT, for which the sensor-assay potency score (higher = more potent) is -0.994.

TTTTTCCAGTTCTAGGACTTGC displayed a sensor-assay potency score (higher = more potent) of -0.495.

For the sequence TAGTGTTGGGCAGCTTATGATC, the sensor-assay potency score (higher = more potent) was -1.61.

Turning to TTATGTTCTCAGTAGCTCCTGC, the sensor-assay potency score (higher = more potent) stood at 0.0954.

Take TAAAATGAAATTCTTTTTCCAG: the sensor-assay potency score (higher = more potent) is -0.413.

For TTCTTTTTCCAGTTCTAGGACT, the sensor-assay potency score (higher = more potent) is -0.804.

Regarding TTATGATCTTTTTTCCACTTCA, the sensor-assay potency score (higher = more potent) was -0.3.

TGCACCTTCTTCATCCAGGGGT yielded a sensor-assay potency score (higher = more potent) of -0.0453.

ATGATCTTTTTTCCACTTCATC registered a sensor-assay potency score (higher = more potent) of -1.7.

TAGGACTTGCTGCCGGGTGTAG gave a sensor-assay potency score (higher = more potent) of -1.46.

The next assay has as its target HP1BP3. The assay is described as above. Conditions: shRNA.
TCTTCGGAAACAGAACTCCTGG displayed a sensor-assay potency score (higher = more potent) of -0.507.

For TTCTGAACCACAACAAAACTTC, the sensor-assay potency score (higher = more potent) is -0.196.

As to TACTGAGACACATATTTCCTGA, the sensor-assay potency score (higher = more potent) was -0.347.

For TAGACTGATCTTTCTCATCCTT, the sensor-assay potency score (higher = more potent) worked out at 0.288.

For TTCTTCTGCAACCTTCTCTTAG, the sensor-assay potency score (higher = more potent) is -0.784.

In turn, TTTTCGAATAGCAACCACTGAT came in with a sensor-assay potency score (higher = more potent) of -0.782.

As to TTCCTCTGAACTTATGTCTGGT, the sensor-assay potency score (higher = more potent) stood at 0.357.

As to TAAGATTGCATCCATCTTGGGA, the sensor-assay potency score (higher = more potent) was -0.272.

In the case of TTGATTTCTGAACCACAACAAA, the sensor-assay potency score (higher = more potent) was -1.61.

In turn, TATCTTCTACCTTCTCACCTAA came in with a sensor-assay potency score (higher = more potent) of -0.313.

Sequence TTCGGAAACAGAACTCCTGGGC had a sensor-assay potency score (higher = more potent) of 0.0322.

In another assay the target is HPD. Described as above. Conditions: shRNA.
As to ATGACTTCCAGGAAGAGCGTGG, the sensor-assay potency score (higher = more potent) was -0.0981.

TTTGATTACATGGCTGACCACC returned a sensor-assay potency score (higher = more potent) of -0.613.

The sequence TTTCTCGTCGTAGTCCACCAGG came in with a sensor-assay potency score (higher = more potent) of -0.901.

The sequence TTGAACAGTGAGTTGAAGTTGC displayed a sensor-assay potency score (higher = more potent) of 0.599.

TTTGGTGAAGATCTGCAGGAGG yielded a sensor-assay potency score (higher = more potent) of -0.36.
